# Results published in the supplement of paper PMC11001985.
# Compound: C#CCNC(=O)CCSSCCC(=O)NCCc1ccc(C=O)c(C=O)c1
# Test: lysine labeling ratio R10:1 (500 µM / 50 µM probe), SILAC-ABPP in living cells; higher = lower intrinsic lysine reactivity toward the probe, active = 2 or less
# Details: HeLa; probe concentrations 500 vs 50 µM
# Summary of the method: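 R, given per lysine, is the filtered median high-probe/low-probe MS1 peptide ratio, with the median then taken across forward and reverse replicates. Cells were living SILAC light and heavy HeLa cells in PBS at room temperature, labelled with 50 µM or 500 µM of an alkyne-tagged, disulfide-linked lysine probe. The ceiling applied is 20.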
# Chain of UniProt Q15149 (Q15149 whole entry): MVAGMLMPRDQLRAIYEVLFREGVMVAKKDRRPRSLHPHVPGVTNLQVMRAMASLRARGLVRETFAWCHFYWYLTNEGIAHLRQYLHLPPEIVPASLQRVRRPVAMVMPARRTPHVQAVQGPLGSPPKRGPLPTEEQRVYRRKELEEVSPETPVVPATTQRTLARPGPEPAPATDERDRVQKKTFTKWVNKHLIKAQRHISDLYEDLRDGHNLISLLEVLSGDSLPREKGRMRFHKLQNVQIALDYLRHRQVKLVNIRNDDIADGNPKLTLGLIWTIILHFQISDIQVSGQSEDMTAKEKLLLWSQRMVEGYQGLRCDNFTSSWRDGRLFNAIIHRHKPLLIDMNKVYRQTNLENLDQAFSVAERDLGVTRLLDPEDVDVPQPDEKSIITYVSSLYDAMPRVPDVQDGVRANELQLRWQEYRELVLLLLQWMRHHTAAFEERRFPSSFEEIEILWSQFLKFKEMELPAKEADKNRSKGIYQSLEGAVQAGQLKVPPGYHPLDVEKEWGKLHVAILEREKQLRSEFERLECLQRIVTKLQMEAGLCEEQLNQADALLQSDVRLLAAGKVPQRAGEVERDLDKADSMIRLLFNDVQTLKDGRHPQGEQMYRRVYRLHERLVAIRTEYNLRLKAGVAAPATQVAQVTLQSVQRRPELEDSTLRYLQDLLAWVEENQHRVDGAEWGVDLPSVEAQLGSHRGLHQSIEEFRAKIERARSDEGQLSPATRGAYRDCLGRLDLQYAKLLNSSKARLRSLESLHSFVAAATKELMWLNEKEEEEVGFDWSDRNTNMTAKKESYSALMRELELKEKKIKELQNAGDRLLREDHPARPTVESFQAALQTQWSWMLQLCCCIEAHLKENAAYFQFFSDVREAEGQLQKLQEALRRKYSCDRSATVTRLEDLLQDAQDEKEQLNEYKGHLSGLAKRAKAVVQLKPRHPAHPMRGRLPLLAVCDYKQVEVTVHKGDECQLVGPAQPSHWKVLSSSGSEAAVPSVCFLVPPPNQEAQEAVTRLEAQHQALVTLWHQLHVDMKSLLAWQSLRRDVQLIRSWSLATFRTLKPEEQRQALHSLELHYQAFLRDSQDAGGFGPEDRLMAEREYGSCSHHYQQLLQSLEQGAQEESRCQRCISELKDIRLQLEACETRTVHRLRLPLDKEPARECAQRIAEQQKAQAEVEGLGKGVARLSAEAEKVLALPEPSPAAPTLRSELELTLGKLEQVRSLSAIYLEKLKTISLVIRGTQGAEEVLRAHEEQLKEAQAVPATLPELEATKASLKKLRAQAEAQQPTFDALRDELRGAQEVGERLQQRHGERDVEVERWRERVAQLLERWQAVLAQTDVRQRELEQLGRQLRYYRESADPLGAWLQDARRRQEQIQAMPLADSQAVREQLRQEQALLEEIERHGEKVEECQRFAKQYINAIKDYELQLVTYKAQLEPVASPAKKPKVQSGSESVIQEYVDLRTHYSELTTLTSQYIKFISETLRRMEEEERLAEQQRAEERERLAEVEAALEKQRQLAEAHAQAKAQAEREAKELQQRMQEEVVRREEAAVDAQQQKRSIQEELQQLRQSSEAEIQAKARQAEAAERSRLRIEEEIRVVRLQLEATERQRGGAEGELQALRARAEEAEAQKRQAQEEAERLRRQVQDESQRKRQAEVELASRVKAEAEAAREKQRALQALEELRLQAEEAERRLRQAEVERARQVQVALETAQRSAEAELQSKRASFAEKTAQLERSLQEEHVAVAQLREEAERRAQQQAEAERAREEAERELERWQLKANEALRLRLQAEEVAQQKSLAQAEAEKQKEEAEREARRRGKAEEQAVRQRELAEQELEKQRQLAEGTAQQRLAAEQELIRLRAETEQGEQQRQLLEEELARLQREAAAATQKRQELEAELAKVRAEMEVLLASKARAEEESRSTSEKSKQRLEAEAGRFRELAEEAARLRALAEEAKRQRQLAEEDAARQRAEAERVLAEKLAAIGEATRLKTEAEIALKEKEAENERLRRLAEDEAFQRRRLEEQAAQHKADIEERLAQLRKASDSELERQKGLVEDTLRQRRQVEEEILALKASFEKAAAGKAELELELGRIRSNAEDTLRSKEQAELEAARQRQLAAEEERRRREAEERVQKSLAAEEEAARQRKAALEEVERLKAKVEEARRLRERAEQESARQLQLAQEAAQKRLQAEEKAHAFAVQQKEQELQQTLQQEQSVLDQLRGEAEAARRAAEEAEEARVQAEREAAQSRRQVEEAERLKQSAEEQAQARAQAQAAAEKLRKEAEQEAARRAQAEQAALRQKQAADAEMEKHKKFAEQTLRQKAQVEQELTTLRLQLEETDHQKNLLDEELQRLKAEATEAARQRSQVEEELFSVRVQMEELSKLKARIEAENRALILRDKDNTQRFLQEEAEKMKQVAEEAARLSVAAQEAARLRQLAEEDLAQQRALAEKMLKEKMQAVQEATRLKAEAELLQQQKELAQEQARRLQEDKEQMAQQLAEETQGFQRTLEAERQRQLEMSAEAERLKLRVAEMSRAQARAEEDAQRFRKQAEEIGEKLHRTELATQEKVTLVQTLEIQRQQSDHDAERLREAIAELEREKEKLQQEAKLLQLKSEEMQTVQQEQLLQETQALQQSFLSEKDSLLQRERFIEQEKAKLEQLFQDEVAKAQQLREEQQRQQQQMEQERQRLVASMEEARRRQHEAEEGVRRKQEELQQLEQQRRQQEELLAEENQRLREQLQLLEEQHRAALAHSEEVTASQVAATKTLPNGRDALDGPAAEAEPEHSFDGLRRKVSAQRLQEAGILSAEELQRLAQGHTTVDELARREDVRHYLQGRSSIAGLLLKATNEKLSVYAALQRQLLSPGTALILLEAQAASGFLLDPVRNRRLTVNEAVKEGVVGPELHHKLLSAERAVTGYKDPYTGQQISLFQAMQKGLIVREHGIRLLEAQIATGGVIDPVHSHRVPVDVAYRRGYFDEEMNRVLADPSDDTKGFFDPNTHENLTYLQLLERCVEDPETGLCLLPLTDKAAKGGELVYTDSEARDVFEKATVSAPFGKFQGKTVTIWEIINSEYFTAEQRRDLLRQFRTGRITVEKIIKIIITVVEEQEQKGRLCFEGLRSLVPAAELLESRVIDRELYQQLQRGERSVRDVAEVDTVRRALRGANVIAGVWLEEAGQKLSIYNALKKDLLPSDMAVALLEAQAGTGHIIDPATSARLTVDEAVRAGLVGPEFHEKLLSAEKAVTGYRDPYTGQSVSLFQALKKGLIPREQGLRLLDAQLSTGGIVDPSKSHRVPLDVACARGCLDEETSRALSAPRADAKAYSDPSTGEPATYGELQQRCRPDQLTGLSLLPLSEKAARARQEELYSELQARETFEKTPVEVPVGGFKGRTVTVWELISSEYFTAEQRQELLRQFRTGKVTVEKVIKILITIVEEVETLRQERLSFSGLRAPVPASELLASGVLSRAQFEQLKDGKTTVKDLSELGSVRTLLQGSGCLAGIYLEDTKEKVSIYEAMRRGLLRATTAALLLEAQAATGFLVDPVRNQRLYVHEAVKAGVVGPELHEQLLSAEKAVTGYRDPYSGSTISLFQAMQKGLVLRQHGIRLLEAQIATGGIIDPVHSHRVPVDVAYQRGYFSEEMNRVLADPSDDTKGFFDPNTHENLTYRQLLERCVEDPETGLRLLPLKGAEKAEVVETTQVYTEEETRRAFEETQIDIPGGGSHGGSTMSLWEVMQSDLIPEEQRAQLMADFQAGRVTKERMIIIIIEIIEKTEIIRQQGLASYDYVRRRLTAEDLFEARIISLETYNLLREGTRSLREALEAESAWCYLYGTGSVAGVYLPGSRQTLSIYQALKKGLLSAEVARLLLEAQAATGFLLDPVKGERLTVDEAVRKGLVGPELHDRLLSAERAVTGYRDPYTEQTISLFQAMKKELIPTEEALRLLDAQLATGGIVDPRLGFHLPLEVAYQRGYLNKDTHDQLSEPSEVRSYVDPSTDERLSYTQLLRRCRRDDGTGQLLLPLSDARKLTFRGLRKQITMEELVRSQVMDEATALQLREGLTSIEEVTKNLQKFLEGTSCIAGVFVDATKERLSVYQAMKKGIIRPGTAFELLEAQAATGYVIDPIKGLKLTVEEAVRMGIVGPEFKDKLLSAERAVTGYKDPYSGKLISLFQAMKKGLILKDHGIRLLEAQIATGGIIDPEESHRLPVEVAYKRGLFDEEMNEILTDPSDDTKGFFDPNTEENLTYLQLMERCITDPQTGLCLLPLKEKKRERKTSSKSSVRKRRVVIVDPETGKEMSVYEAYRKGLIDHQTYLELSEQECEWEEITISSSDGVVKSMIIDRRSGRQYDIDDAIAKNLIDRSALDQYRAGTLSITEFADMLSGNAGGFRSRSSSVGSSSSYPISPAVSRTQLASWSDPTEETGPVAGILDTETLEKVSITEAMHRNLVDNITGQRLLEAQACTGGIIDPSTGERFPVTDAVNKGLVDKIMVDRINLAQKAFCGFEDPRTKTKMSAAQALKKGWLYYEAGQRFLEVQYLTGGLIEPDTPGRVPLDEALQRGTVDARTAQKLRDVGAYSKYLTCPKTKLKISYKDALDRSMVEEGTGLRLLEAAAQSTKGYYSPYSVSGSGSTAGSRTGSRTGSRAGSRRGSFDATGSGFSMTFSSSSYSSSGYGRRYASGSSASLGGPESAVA
# Chain of UniProt P26641 (P26641 whole entry): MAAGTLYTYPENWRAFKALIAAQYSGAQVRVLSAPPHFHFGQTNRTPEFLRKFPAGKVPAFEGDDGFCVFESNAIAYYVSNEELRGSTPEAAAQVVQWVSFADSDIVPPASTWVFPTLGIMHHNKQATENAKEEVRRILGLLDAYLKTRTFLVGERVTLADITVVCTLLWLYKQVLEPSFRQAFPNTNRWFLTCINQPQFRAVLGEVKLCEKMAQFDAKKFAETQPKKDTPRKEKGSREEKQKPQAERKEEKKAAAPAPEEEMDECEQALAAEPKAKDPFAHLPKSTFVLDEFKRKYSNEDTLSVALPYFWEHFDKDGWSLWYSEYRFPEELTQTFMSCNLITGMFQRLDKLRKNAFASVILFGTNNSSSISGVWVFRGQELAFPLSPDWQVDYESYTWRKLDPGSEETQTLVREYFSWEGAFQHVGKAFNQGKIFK
row,Target,lysine labeling ratio R10:1
1,NUCB1 (lysine site: K183) (UniProt Q02818),3.16 (inactive)
2,HSP90B1 (lysine site: K75) (UniProt P14625),1.47 (active)
3,ADAM15 (lysine site: K660) (UniProt Q13444),4.34 (inactive)
4,EHD2 (lysine site: K32) (UniProt Q9NZN4),2.92 (inactive)
5,UniProt P21589 (lysine site: K536),1.24 (active)
6,UniProt P23352 (lysine site: K285),3.04 (inactive)
7,UniProt P62888 (lysine site: K9),2.95 (inactive)
8,UniProt Q16513 (lysine site: K690),2.89 (inactive)
9,UniProt Q15149 (lysine site: K3027),2.74 (inactive)
10,HEG1 (lysine site: K1075) (UniProt Q9ULI3),3.38 (inactive)
11,EEF1G (lysine site: K434) (UniProt P26641),3.73 (inactive)
12,UniProt Q14696 (lysine site: K222),3.35 (inactive)
13,MSN (lysine site: K64) (UniProt P26038),1.22 (active)
14,ACIN1 (lysine site: K81) (UniProt Q9UKV3),3.67 (inactive)
15,LDHA (lysine site: K155) (UniProt P00338),2.54 (inactive)
16,MSN (lysine site: K391) (UniProt P26038),1.79 (active)
17,CDH2 (lysine site: K189) (UniProt P19022),4.45 (inactive)
18,ITGAV (lysine site: K165) (UniProt P06756),10.3 (inactive)
19,SERBP1 (lysine site: K122) (UniProt Q8NC51),11.8 (inactive)
20,HNRNPL (lysine site: K269) (UniProt P14866),2.23 (inactive)

row,Target,lysine labeling ratio R10:1
1,UniProt P05186 (lysine site: K241),3.23 (inactive)
2,UniProt Q16363 (lysine site: K1068),2.52 (inactive)
3,UniProt P62280 (lysine site: K32),4.32 (inactive)
4,TAGLN2 (lysine site: K40) (UniProt P37802),2.67 (inactive)
5,LAMC1 (lysine site: K1355) (UniProt P11047),1.67 (active)
6,BCAP31 (lysine site: K204) (UniProt P51572),1.82 (active)
7,VDAC1 (lysine site: K61) (UniProt P21796),1.88 (active)
8,ATP1B1 (lysine site: K288) (UniProt P05026),13.2 (inactive)
9,PCNA (lysine site: K254) (UniProt P12004),1.56 (active)
10,RTN4 (lysine site: K1066) (UniProt Q9NQC3),3.4 (inactive)
11,COL5A1 (lysine site: K605) (UniProt P20908),2.05 (inactive)
12,UniProt P09758 (lysine site: K138),5.06 (inactive)
13,SEMA4D (lysine site: K104) (UniProt Q92854),0.575 (active)
14,UniProt Q15149 (lysine site: K2274),2.24 (inactive)
15,FSCN1 (lysine site: K74) (UniProt Q16658),1.36 (active)
16,UniProt Q9NYQ7 (lysine site: K2131),1.56 (active)
17,SFN (lysine site: K49) (UniProt P31947),5.33 (inactive)
18,UniProt Q15149 (lysine site: K1921),1.36 (active)
19,UniProt P05187 (lysine site: K262),0.97 (active)
20,UniProt Q9NYQ6 (lysine site: K1830),0.925 (active)
